# Data as given in PubChem BioAssay AID1159580 (chemical genetic matrix, 2015).
# Out of some 5,500 compounds screened, about 2,000 (36%) were called active. Not shown: some 18% with an inconclusive outcome. The list shows a part of the results. Values without a mark were called inactive. Cut-off read from the data, not from the text of the source: active = normalized growth mostly below about 0.91 (no sharp cut-off); inconclusive = no clear call, values can overlap the other calls; inactive = mostly above about 0.92.
# Assay: chemical genetic growth profiling, strain panel (AID 1159580);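 note: tested at 20 µM; growth read once vehicle control cultures reached saturation at 30 °C; 1 = growth at the plate median or of vehicle wells; lower values mean less growth of the strain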
# Conditions: growth OD
smiles,measurement,setting,value
COc1ccc2c(c1)OCC(Cc1ccc(OC)c(O)c1)C2=O (stereo not drawn),normalized growth,"S. cerevisiae deletion strains, locus YJR043C, strain POL32, active compounds read low",0.998
same,normalized growth,"S. cerevisiae deletion strains, locus YJR066W, strain TOR1, active compounds read low",0.904
same,normalized growth,"S. cerevisiae deletion strains, locus YKL009W, strain mrt4, active compounds read low",0.94
same,normalized growth,"S. cerevisiae deletion strains, locus YKL068W, active compounds read low",0.97
same,normalized growth,"S. cerevisiae deletion strains, locus YKL085W, strain MDH1 (second series), active compounds read low",0.969
same,normalized growth,"S. cerevisiae deletion strains, locus YKL085W, strain MDH1, active compounds read low",0.969
same,normalized growth,"S. cerevisiae deletion strains, locus YKL160W, strain elf1, active compounds read low",0.925
same,normalized growth,"S. cerevisiae deletion strains, locus YKL190W, strain CNB1, active compounds read low",0.984
same,normalized growth,"S. cerevisiae deletion strains, locus YKR001C, strain vps1, active compounds read low",0.964
same,normalized growth,"S. cerevisiae deletion strains, locus YKR026C, strain gcn3, active compounds read low",0.966
same,normalized growth,"S. cerevisiae deletion strains, locus YKR091W, strain srl3, active compounds read low",0.962
same,normalized growth,"S. cerevisiae deletion strains, locus YLL001W, strain dnm1, active compounds read low",0.931
same,normalized growth,"S. cerevisiae deletion strains, locus YLL026W, active compounds read low",0.957
same,normalized growth,"S. cerevisiae deletion strains, locus YLL041C, strain sdh2, active compounds read low",0.955
same,normalized growth,"S. cerevisiae deletion strains, locus YLR027C, strain aat2, active compounds read low",0.933
same,normalized growth,"S. cerevisiae deletion strains, locus YLR039C, strain RIC1, active compounds read low",1.02
same,normalized growth,"S. cerevisiae deletion strains, locus YLR058C, strain SHM2, active compounds read low",0.958
same,normalized growth,"S. cerevisiae deletion strains, locus YLR102C, strain apc9, active compounds read low",0.955
same,normalized growth,"S. cerevisiae deletion strains, locus YLR113W, strain HOG1, active compounds read low",0.917
same,normalized growth,"S. cerevisiae deletion strains, locus YLR221C, strain rsa3, active compounds read low",0.923
same,normalized growth,"S. cerevisiae deletion strains, locus YLR258W, strain gsy2, active compounds read low",0.91 (active)
same,normalized growth,"S. cerevisiae deletion strains, locus YLR262C, strain YPT6 (second series), active compounds read low",0.985
same,normalized growth,"S. cerevisiae deletion strains, locus YLR262C, strain YPT6, active compounds read low",0.986
same,normalized growth,"S. cerevisiae deletion strains, locus YLR268W, strain sec22, active compounds read low",0.976
same,normalized growth,"S. cerevisiae deletion strains, locus YLR320W, strain mms22, active compounds read low",0.835 (active)
same,normalized growth,"S. cerevisiae deletion strains, locus YLR330W, strain CHS5, active compounds read low",0.952
same,normalized growth,"S. cerevisiae deletion strains, locus YLR342W, strain FKS1 (second series), active compounds read low",0.955
same,normalized growth,"S. cerevisiae deletion strains, locus YLR342W, strain FKS1, active compounds read low",0.922
same,normalized growth,"S. cerevisiae deletion strains, locus YLR357W, strain rsc2, active compounds read low",0.998
same,normalized growth,"S. cerevisiae deletion strains, locus YLR370C, strain arc18, active compounds read low",0.97
same,normalized growth,"S. cerevisiae deletion strains, locus YLR371W, strain rom2, active compounds read low",0.975
same,normalized growth,"S. cerevisiae deletion strains, locus YLR384C, strain iki3, active compounds read low",0.948
same,normalized growth,"S. cerevisiae deletion strains, locus YLR418C, strain cdc73, active compounds read low",0.81 (active)
same,normalized growth,"S. cerevisiae deletion strains, locus YML016C, strain PPZ1, active compounds read low",0.967
same,normalized growth,"S. cerevisiae deletion strains, locus YML032C, strain rad52, active compounds read low",0.949
same,normalized growth,"S. cerevisiae deletion strains, locus YML120C, strain ndi1, active compounds read low",0.938
same,normalized growth,"S. cerevisiae deletion strains, locus YML124C, strain tub3, active compounds read low",0.954
same,normalized growth,"S. cerevisiae deletion strains, locus YMR058W, strain fet3, active compounds read low",0.948
same,normalized growth,"S. cerevisiae deletion strains, locus YMR078C, strain ctf18, active compounds read low",0.95
same,normalized growth,"S. cerevisiae deletion strains, locus YMR125W, strain sto1, active compounds read low",1.01
same,normalized growth,"S. cerevisiae deletion strains, locus YMR129W, active compounds read low",0.948
same,normalized growth,"S. cerevisiae deletion strains, locus YMR205C, strain PFK2, active compounds read low",0.833 (active)
same,normalized growth,"S. cerevisiae deletion strains, locus YMR223W, strain ubp8, active compounds read low",0.933
same,normalized growth,"S. cerevisiae deletion strains, locus YMR231W, strain pep5, active compounds read low",0.967
same,normalized growth,"S. cerevisiae deletion strains, locus YMR307W, strain GAS1, active compounds read low",0.97
same,normalized growth,"S. cerevisiae deletion strains, locus YNL067W, strain RPL9B, active compounds read low",0.944
same,normalized growth,"S. cerevisiae deletion strains, locus YNL071W, strain lat1, active compounds read low",0.681 (active)
same,normalized growth,"S. cerevisiae deletion strains, locus YNL183C, strain NPR1, active compounds read low",0.933
same,normalized growth,"S. cerevisiae deletion strains, locus YNL209W, strain ssb2, active compounds read low",0.978
same,normalized growth,"S. cerevisiae deletion strains, locus YNL233W, strain BNI4, active compounds read low",0.905
same,normalized growth,"S. cerevisiae deletion strains, locus YNL248C, strain rpa49, active compounds read low",0.919
same,normalized growth,"S. cerevisiae deletion strains, locus YNL250W, strain rad50, active compounds read low",0.94
same,normalized growth,"S. cerevisiae deletion strains, locus YNL271C, strain bni1, active compounds read low",0.952
same,normalized growth,"S. cerevisiae deletion strains, locus YNL298W, strain CLA4, active compounds read low",0.959
same,normalized growth,"S. cerevisiae deletion strains, locus YNL307C, strain MCK1, active compounds read low",0.824 (active)
same,normalized growth,"S. cerevisiae deletion strains, locus YNL322C, strain KRE1 (second series), active compounds read low",0.949
same,normalized growth,"S. cerevisiae deletion strains, locus YNR049C, strain mso1, active compounds read low",0.967
same,normalized growth,"S. cerevisiae deletion strains, locus YNR052C, strain pop2, active compounds read low",0.937
same,normalized growth,"S. cerevisiae deletion strains, locus YOL012C, strain htz1",1.16
same,normalized growth,"S. cerevisiae deletion strains, locus YOL147C, strain pex11, active compounds read low",0.964
same,normalized growth,"S. cerevisiae deletion strains, locus YOR001W, strain rrp6, active compounds read low",0.898
same,normalized growth,"S. cerevisiae deletion strains, locus YOR061W, strain CKA2, active compounds read low",0.963
same,normalized growth,"S. cerevisiae deletion strains, locus YOR069W, strain VPS5, active compounds read low",0.96
same,normalized growth,"S. cerevisiae deletion strains, locus YOR070C, strain gyp1, active compounds read low",0.968
same,normalized growth,"S. cerevisiae deletion strains, locus YOR080W, strain dia2, active compounds read low",0.979
same,normalized growth,"S. cerevisiae deletion strains, locus YOR083W, strain WHI5, active compounds read low",0.911
same,normalized growth,"S. cerevisiae deletion strains, locus YOR106W, strain vam3, active compounds read low",0.886
same,normalized growth,"S. cerevisiae deletion strains, locus YOR136W, strain idh2, active compounds read low",0.962
same,normalized growth,"S. cerevisiae deletion strains, locus YOR144C, strain elg1, active compounds read low",0.95
same,normalized growth,"S. cerevisiae deletion strains, locus YOR184W, strain ser1, active compounds read low",0.906
same,normalized growth,"S. cerevisiae deletion strains, locus YOR231W, strain MKK1, active compounds read low",0.998
same,normalized growth,"S. cerevisiae deletion strains, locus YOR265W, strain rbl2, active compounds read low",0.962
same,normalized growth,"S. cerevisiae deletion strains, locus YOR270C, strain vph1, active compounds read low",0.823
same,normalized growth,"S. cerevisiae deletion strains, locus YOR290C, strain snf2, active compounds read low",0.897
same,normalized growth,"S. cerevisiae deletion strains, locus YOR316C, strain cot1, active compounds read low",0.959
same,normalized growth,"S. cerevisiae deletion strains, locus YPL051W, strain arl3, active compounds read low",0.939
same,normalized growth,"S. cerevisiae deletion strains, locus YPL055C, strain LGE1, active compounds read low",0.96
same,normalized growth,"S. cerevisiae deletion strains, locus YPL078C, strain atp4, active compounds read low",0.914
same,normalized growth,"S. cerevisiae deletion strains, locus YPL106C, strain sse1, active compounds read low",0.972
same,normalized growth,"S. cerevisiae deletion strains, locus YPL240C, strain hsp82, active compounds read low",0.946
same,normalized growth,"S. cerevisiae deletion strains, locus YPL241C, strain CIN2, active compounds read low",0.973
same,normalized growth,"S. cerevisiae deletion strains, locus YPL256C, strain CLN2, active compounds read low",1.01
same,normalized growth,"S. cerevisiae deletion strains, locus YPR119W, strain clb2, active compounds read low",0.95
same,normalized growth,"S. cerevisiae deletion strains, locus YPR141C, strain kar3, active compounds read low",0.971
same,normalized growth,"S. cerevisiae deletion strains, locus YPR163C, strain tif3, active compounds read low",0.842 (active)
same,normalized growth,"S. cerevisiae deletion strains, locus YPR167C, strain met16, active compounds read low",0.89 (active)
same,normalized growth,"S. cerevisiae deletion strains, strain wtn01, active compounds read low",0.95
same,normalized growth,"S. cerevisiae strains, strain wild type, active compounds read low",0.973
